Reference: the supplement of paper PMC10338343
± gives the standard deviation.

Experiments:
[1] = tested on: MILI (PIWIL2) piRISC loaded with L1MC piRNA (26 nt); experiment: pre-steady-state target cleavage rate (min^-1); guide: L1MC piRNA 5'p-UAACUAAAUACUAUGCAAGCUGUAGG; higher = faster piRNA-guided slicing of the target
Method in brief: (§1)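 Using HEPES–potassium acetate buffer at 33 °C, 1 nM active affinity-purified piRISC with a single synthetic guide was mixed with 0.1 nM transcribed, DNA-blocked target RNA library for 0–8 or 0–960 min, with or without 500 nM GTSF1 partner protein. Uncleaved targets were sequenced and normalised to depth and to weakly complementary targets, and three trials were pooled with k3 capped at 0.0001 min^-1. A burst-and-steady-state fit gave the pre-steady-state cleavage rate.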

[2] = tested on: EfPiwi piRISC loaded with L1MC piRNA (26 nt); experiment: pre-steady-state target cleavage rate (min^-1); auxiliary factor: 500 nM Ephydatia muelleri Gtsf1; guide: L1MC piRNA 5'p-UAACUAAAUACUAUGCAAGCUGUAGG; MIWI and MILI are mouse PIWI proteins and EfPiwi is from a freshwater sponge; tags in brackets are library labels; higher = faster piRNA-guided slicing of the target
Method in brief: as §1

[3] = auxiliary factor: 500 nM mouse GTSF1
[4] = auxiliary factor: none (no GTSF1)

| Sequence | pre-steady-state target cleavage rate [1, 3] | pre-steady-state target cleavage rate [2] | pre-steady-state target cleavage rate [1, 4] |
| --- | --- | --- | --- |
| UCCUCCUACAGGUUCCAUAGUAUUUAGUUA | 0.0813 ± 0.027 | 0.0023 ± 0.0012 |  |
| UCCUGCUACAGGUUGCAUAGAAUUUAGUUA | 0.0387 ± 0.0083 | 0.00649 ± 0.0018 |  |
| UCCUGGUACUGCUUGCAUAGUAUUUUCAAA | 0.0112 ± 0.0064 | 0.00285 ± 0.0022 |  |
| UCCUGGUACAGCUUGCAUAGUAUUUUCUUA | 0.0368 ± 0.016 | 0.00532 ± 0.0034 |  |
| UCCUGGAUGUCGAACGUAUCUAUUUAUGUUA |  |  | < 0.0001 |
| UCCUGGAUGUCGAACGUUAGUAUUUUCAAA [g6:g13:cont:t1A] |  |  | < 0.0001 |
| UCCUCCUACAGCUUCGAUAGUAUUUAGUAA | 0.217 ± 0.02 | 0.00413 ± 0.0021 |  |
| UCCUGGUACAGCUAGCAUAGUAUUUAGAAA | 0.0357 ± 0.013 | 0.00319 ± 0.0022 |  |
| UCCUCCUACAGCAUGCAUAGAAUUUAGUUA | 0.176 ± 0.044 | 0.00245 ± 0.0015 |  |
| UCCUCCUACAGCAUGCAUAGUAUUUACAAA | 0.205 ± 0.037 | 0.00397 ± 0.0026 |  |
| UCCUCCUACAGCUUGCAUAGUUAAUAGUUA | 0.0685 ± 0.022 | 0.00703 ± 0.0035 |  |
| UCCUGCUACAGCUUGCAUAGCAUUUAGUUA | 0.141 ± 0.022 | 0.00521 ± 0.0016 |  |
| UCCUGGAUGAGCUUGCAUAGUAAAUAGUUA | 0.114 ± 0.015 | 0.00329 ± 0.0025 |  |
| UCCUCCAACAGCUUGCAUAGUAUUUUCAAA | 0.0817 ± 0.015 | 0.00396 ± 0.0027 |  |
| UCCUCCUACAGCUACGAUAGUAUUUAGUUA | 0.232 ± 0.015 | 0.00503 ± 0.0031 |  |
| UCCUGCUACAGCUUGCAUAGUUUUUAGUAA | 0.0393 ± 0.011 | 0.00424 ± 0.0013 |  |
| UCCUGGAUGAGCUUCCAUAGUAUUUAGUUA | 0.0222 ± 0.011 | 0.00346 ± 0.0018 |  |
| UCCUGGAACAGGUUGCAUAGUAUUUAGAAA | 0.163 ± 0.026 | 0.00261 ± 0.0017 |  |
| UCCUGCUACAGCUUGGAUACUAUUUAGUUA | 0.0884 ± 0.018 | 0.00633 ± 0.0024 |  |
| UCCUCCUAGAGCUUGCAUAGUAUUUAGAUA | 0.123 ± 0.025 | 0.0043 ± 0.0018 |  |
